Laboratory results as given in PubChem BioAssay (NCI).
The panel holds about 83,000 compounds, 20% with a hit somewhere; the sample as a whole holds those more often.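 Testing used 96-well plates and a 48-hour single-concentration exposure. Example: -40 means 40% of the starting cells died.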 Values without a mark were called inactive. Active and inactive are the calls of the source. Rule for the calls: active = growth percent below 10; inactive = the rest.

Key:
Test in all cases: NCI-60 one-dose screen, 48 h (100 = growth as untreated, 0 = no growth, -100 = all killed)
Settings in all cases: 10 µM unless noted
NCI-H23 lung = tested on: NCI-H23 lung
NCI-H226 lung = tested on: NCI-H226 lung
NCI-H322M lung = tested on: NCI-H322M lung
HOP-62 NSCLC = tested on: HOP-62 NSCLC
NCI-H460 lung = tested on: NCI-H460 lung
HOP-92 NSCLC = tested on: HOP-92 NSCLC
NCI-H522 lung = tested on: NCI-H522 lung
A549/ATCC NSCLC = tested on: A549/ATCC NSCLC
786-0 renal = tested on: 786-0 renal
COLO 205 colon = tested on: COLO 205 colon

SMILES	growth (NCI-H23 lung)	growth (NCI-H226 lung)	growth (NCI-H322M lung)	growth (HOP-62 NSCLC)	growth (NCI-H460 lung)	growth (HOP-92 NSCLC)	growth (NCI-H522 lung)	growth (A549/ATCC NSCLC)	growth (786-0 renal)	growth (COLO 205 colon)
C=C(C)[C@@H]1CC[C@]2(C(=O)O)CC[C@]3(C)[C@H](CC[C@@H]4[C@@]5(C)C/C(=C/c6ccccn6)C(=O)C(C)(C)[C@@H]5CC[C@]43C)[C@@H]12	38.6%	39.9%	44.3%	36.3%	16.1%	34.7%	24.1%	16.5%	51.1%	54.7%
CN(C)c1cccc2c(S(=O)(=O)Nc3cccc(-c4csc(NC(=O)CCCCCN5CCN(CCO)CC5)n4)c3)cccc12	81.3%	91.2%	88.2%	84.9%	82.6%	37.5%	84.4%	74.9%	77.5%	81.1%
COC(=O)CCCNCCCn1ccc2cc(NCc3cccc(-c4ccccc4)c3C)ccc21	61.9%	69.7%	97.6%	81.9%	81.8%	22.3%	91.7%	84.9%	74.2%	64.4%
Cc1ccc(S(=O)(=O)NCCCNc2nc(Nc3ccc(N4CCN(C)CC4)cc3)nc3ccsc23)cc1	75.6%	117%	52.7%	97.1%	18.5%	49.6%	-5.6% (active)	37.1%	-26.7% (active)	-32.9% (active)
O=C(/C=C/C=C/c1csc(Br)n1)NO	103%	103%	99.4%	112%	92.2%	129%	79.1%	93.5%	101%	110%
Cc1ccc2c(n1)C(=O)C(Cl)=C(Nc1ccc(C(F)(F)F)cc1)C2=O	68.5%	89.5%	107%	97.2%	101%	71.3%	-18.8% (active)	102%	34%	16.7%
CCCCCCOC(=O)c1cc(-c2ccc(F)cc2)nc2ccccc12	90.3%	91.2%	94.9%	94.4%	103%	65.9%	82.8%	101%	107%	107%
CCOP(=O)(OCC)OC[C@]12CC[C@@H](C)[C@H](C)C1C1=CC[C@@H]3[C@@]4(C)CCCNC(C)(C)[C@@H]4CC[C@@]3(C)[C@]1(C)CC2 (stereo not given in full)	31.7%	62.5%	81.7%	65%	-68.2% (active)	34.8%	57.2%	18.2%	14.9%	-50.7% (active)
CC(C)(C)Nc1nc2c(OCCc3ccccc3)cccn2c1-c1ccc([N+](=O)[O-])cc1	62.4%	70.5%	64.7%	78.1%	60.8%	54.7%	41.4%	53.5%	75.1%	49%
CN1CCN(c2ccc(C(=O)/C=C/c3cc(F)cc(C(F)(F)F)c3)cc2)CC1	72%	61.8%	78.9%	93.1%	80.2%	40.6%	83.4%	66.2%	89.7%	100%
O=S(=O)(NCCCNc1nccc(-c2[nH]c(-c3ccccc3)nc2-c2ccc(F)c(O)c2)n1)c1ccc(C(F)(F)F)cc1	70.7%	48.5%	95.4%	62.3%	16.3%	71.6%	18.8%	41.7%	48%	88.3%
CCOc1cccc(/C(N)=N/C(N)=N/c2nc3ccccc3s2)c1	66.4%	78.6%	91%	-38.7% (active)	70.4%	105%	94.3%	-20% (active)	105%	113%
C#C[C@]1(O)CC[C@H]2[C@@H]3CC=C4c5sc(Nc6cc(Cl)ccc6OC)nc5CC[C@]4(C)[C@H]3CC[C@@]21C	33.4%	52.4%	53.2%	32.5%	17%	-0.0409% (active)	52.8%	28.7%	-32.3% (active)	21.8%
CC(=O)/C(N=Nc1ccc2oc(=O)ccc2c1)=C(\C)O	27.5%	42.6%	55.1%	26.2%	14.6%	2.61% (active)	31%	23.6%	37.5%	15.2%
O=C(CSc1nc2ccccc2c(=O)n1-c1ccccc1)N/N=C/c1ccc(Oc2ccc(Br)cc2)cc1	49.9%	77.6%	86.8%	63.9%	28%	73%	48.5%	42.2%	46%	44.4%
COc1ccc(C2c3[nH]c4ccc(Cl)cc4c3CCN2c2oc(CO)nc2C#N)cc1 (stereo not given)	69.9%	60%	70.4%	53.5%	22.9%	53.3%	31.7%	38.1%	64.6%	40.5%
Cc1ccc2c(n1)C(=O)C(Cl)=C(Nc1cc(C(F)(F)F)cc(C(F)(F)F)c1)C2=O	86%	84.3%	105%	118%	95.9%	92.4%	37.4%	101%	80.3%	92.5%
Clc1ccc2[nH]cc(-c3nn4cc(-c5ccncc5)nc4s3)c2c1	43.1%	22.7%	49.2%	46.6%	10.1%	33.8%	36.4%	68.6%	69.9%	69.5%
CCOC(=O)C1=C(C)NC(C)=C(C(=O)OC(C)C)C1c1cccc(C#N)c1 (stereo not given)	96.7%	98.1%	100%	101%	101%	114%	92.7%	100%	90.6%	114%
O=C1c2ccccc2C23C(=C(c4cncnc4)c4ccccc42)CCCN13 (stereo not given)	102%	97.4%	107%	108%	104%	90.9%	92.6%	98.9%	96.8%	121%
CN1CCN(Cc2ccc(NC(=O)c3cncc(C#Cc4cnc5ccc(N6CCOCC6)nn45)c3)cc2C(F)(F)F)CC1	-65.9% (active)	-62.3% (active)	-11.3% (active)	-79.7% (active)	-80.6% (active)	-25.6% (active)	-79.2% (active)	-84.9% (active)	-80.7% (active)	-87.3% (active)
COc1ccc(NC2=C(Br)C(=O)C(C)=C(C)C2=O)cc1OC	89.8%	88.2%	106%	104%	101%	-60.8% (active)	89.6%	98.7%	106%	125%
Cn1c(SCC(=O)c2ccco2)nc2ccccc2c1=O	97.4%	79.5%	91.8%	99.7%	101%	90.6%	101%	108%	110%	118%
Cc1cc(Br)ccc1-n1cc(C#N)c(N)c1C(=O)c1ccc(Br)cc1	92.7%	97.7%	104%	103%	113%	94.2%	99.6%	105%	93.5%	118%
Nc1ncc(-c2ccc3ncnc(NCc4ccccc4)c3c2)cn1	55.4%	33.9%	8.77% (active)	35.7%	44.7%	8.86% (active)	23.8%	41.3%	31.3%	69.3%
O=C(Nc1ccccc1)Nc1nc2ccc([N+](=O)[O-])cc2[nH]1	39.5%	55.4%	58.5%	105%	44.1%	-5.31% (active)	28.4%	56.7%	67.5%	88.7%
